USP1-UAF1 inh: blocks the human USP1/UAF1 deubiquitinase complex; O94782; recombinant USP1/UAF1, Ub-Rhodamine cleavage fluorescence; Potency, µM (series often up to 57.1 µM), for inactives: at the highest dose activity change, negative = inhibition, actives largely listed as inhibitors; actives 0.23% (n = 390,000); AID 743255; note: % is set by controls: 0 for no effect and ±100 for the full control effect; nearly all actives have a fitted effect of over 60% in size
Target sequence (O94782 whole entry, looked up): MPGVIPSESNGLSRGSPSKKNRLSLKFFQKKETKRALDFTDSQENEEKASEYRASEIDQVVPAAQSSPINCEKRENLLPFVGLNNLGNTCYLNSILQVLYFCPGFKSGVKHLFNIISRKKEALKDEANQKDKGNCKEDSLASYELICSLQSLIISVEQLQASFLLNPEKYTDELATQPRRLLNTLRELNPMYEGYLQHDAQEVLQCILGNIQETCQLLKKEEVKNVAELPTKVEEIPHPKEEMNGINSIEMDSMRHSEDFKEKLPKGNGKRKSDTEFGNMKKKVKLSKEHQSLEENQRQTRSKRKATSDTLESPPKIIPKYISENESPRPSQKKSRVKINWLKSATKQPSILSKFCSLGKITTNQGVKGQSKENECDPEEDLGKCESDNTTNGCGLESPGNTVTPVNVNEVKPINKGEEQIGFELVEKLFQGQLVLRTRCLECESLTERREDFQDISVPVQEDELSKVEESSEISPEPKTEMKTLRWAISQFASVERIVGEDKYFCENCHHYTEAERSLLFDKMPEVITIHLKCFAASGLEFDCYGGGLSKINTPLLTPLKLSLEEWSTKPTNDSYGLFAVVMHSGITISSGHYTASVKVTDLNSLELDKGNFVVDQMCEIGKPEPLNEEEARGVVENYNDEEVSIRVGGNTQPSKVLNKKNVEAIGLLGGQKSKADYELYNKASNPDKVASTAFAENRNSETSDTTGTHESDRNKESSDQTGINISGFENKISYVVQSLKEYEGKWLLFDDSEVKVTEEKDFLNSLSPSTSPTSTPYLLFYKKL
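In this screen, compounds sit with the deubiquitinase complex (1nM) for 15 min at room temperature before Ub-Rho is added at 150nM final. Fluorescence rise is then followed for 6 reads every 60 seconds.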
EPAC1 antag: antagonists of human EPAC1 | O95398 | EPAC1 GEF assay, Rap1b-BODIPY-GDP exchange fluorescence | Potency, µM (top dose mostly 115 µM), for inactives: at the top dose activity change, negative = inhibition, usual class: inhibitors | actives 0.14% (n = 360,000) | AID 720709;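 note: plate controls were vehicle for no effect and positive control for full effect; nearly all actives have a fitted effect of over 50% in size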
EPAC2 antagonist: EPAC2 (human) antagonism; EPAC2 GEF exchange of Rap1B-BODIPY-GDP, fluorescence; Potency, µM (top dose mostly 114 µM), for the others: top-dose activity, negative = inhibition, hits mostly inhibitors; actives 0.18% (n = 360,000); AID 720708; note: % is set by controls: 0 for no effect and ±100 for the full control effect; nearly all actives have a fitted effect of over 45% in size
EPAC1 ag: EPAC1 (human) agonism. O95398. EPAC1 agonist qHTS, biochemical assay; response scale: 100% = response to 6.5 mM cAMP. Potency, µM (top dose mostly 154 µM), inactives show top-dose activation, most hits filed as activators. actives 0.073% (n = 360,000). AID 720707; note: nearly all actives have a fitted effect of over 60% in size
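Nucleotide exchange by EPAC1 (100 nM) on Rap1B–BODIPY-GDP (250 nM) in the presence of 50 uM GDP is tracked fluorescently at 480/540 nm over 30 min. Signals are normalized to a 6.5 mM cAMP control.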
EPAC2 agonist: EPAC2 (human) agonism | Q8WZA2 | EPAC2 activation, biochemical qHTS; response scale: 100% = 6.5 mM cAMP response | Potency, µM (series often up to 154 µM), inactives show top-dose activation, hits mostly activators | actives 0.079% (n = 360,000) | AID 720711; note: nearly all actives have a fitted effect of over 50% in size
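Setup: EPAC2 100 nM, labeled Rap1B complex 250 nM, free GDP 50 uM. Compound titrations pinned in, brief spin, 5 min room temperature incubation. Kinetic fluorescence read over 30 min, normalized to 6.5 mM cAMP.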
An asterisk follows results filed as active; i = inactive; ? = inconclusive; / = no result shown. Shown are actives, neighbours in structure and some others; about 0.49% of the full set was active somewhere. Calls come from the whole dose curve; as a rule, active = well fitted curve in the direction sought with a large enough effect; inconclusive = small, poorly fitted or top-dose-only effect, or another doubt; inactive = no such curve, though single readings can be large; an effect the other way counts as inactive or inconclusive. Potency is the fitted concentration of half-maximal effect.

SMILES	USP1-UAF1 inh	EPAC1 antag	EPAC2 antagonist	EPAC1 ag	EPAC2 agonist
Cc1cccc(N2CCN(C(=O)c3cc4ccc5cccnc5c4[nH]3)CC2C)c1 (stereo not drawn)	-17%	/	/	/	/
COc1cccc(C(O)c2nc(-c3cccc(C(C)C)c3)cs2)c1 (stereo not drawn)	/	-10%	-22%	-8%	6%
Cc1ccccc1[C@@]1(C)ON(c2ccccc2C(F)(F)F)C1=O	5%	5%	?	1%	4%
COc1cc(CN2C(=O)C(C)ON=C2c2ccccc2F)cc(OC)c1 (stereo not drawn)	/	-3%	32µM*	-5%	3%
Cc1ccc2nc(-c3cccc(NC(=O)c4cccc5ccccc45)c3)oc2c1	-7%	/	/	/	/
Cc1ccc(C)c(S(=O)(=O)N2CCN(C(=O)CCCc3c[nH]c4ccccc34)CC2)c1	-15%	-22%	-7%	112µM*	15%
CC(C)NC(=O)/C(C#N)=C\c1ccc(N(C)C)o1	?	0%	-5%	-3%	1%
CC1(C(=O)NCc2ccccc2)CN(S(C)(=O)=O)CC(=O)N1CCc1ccccc1F (stereo not drawn)	/	3%	4%	2%	7%
NS(=O)(=O)c1cc(C(=O)NC2CCSc3ccccc32)ccc1Cl (stereo not drawn)	?	28µM*	35µM*	-11%	-5%
COc1ccc(-c2[nH]c(-c3ccccc3)nc2SCC(=O)Nc2ccc3c(c2)OCO3)cc1	-21%	/	/	/	/
Cc1ccc(C)c(S(=O)(=O)Nc2ccc(C(=O)NCC(c3ccco3)N3CCCCC3)cc2)c1 (stereo not drawn)	-11%	8%	-1%	-9%	11%
COc1cccc(/C=C2\SC(=S)N(NS(=O)(=O)c3ccccc3)C2=O)c1OC	-27%	50µM*	?	8%	1%
Cn1cc(C2=C(c3ccc(Cl)cc3Cl)C(=O)NC2=O)c2ccccc21	-16%	?	15%	-47%	100µM*
Cc1ccc(S(=O)(=O)Nc2ccccc2C(=O)Nc2nc(-c3ccc(F)cc3)cs2)cc1	-12%	79µM*	-24%	9%	-2%
Cc1ccc(Cc2nc3ccccc3nc2SCC(=O)N2CCCc3ccccc32)cc1	-9%	/	/	/	/
COc1ccc(-c2c(C#N)c(N)nc3sc(C(=O)c4ccccc4)c(N)c23)cc1	-19%	-14%	8%	0%	8%
CCOc1cc(CNc2ccccc2)cc(Br)c1OCc1ccc(F)cc1	?	0%	10%	8%	-2%
C(=Cc1c[nH]c2ccccc12)c1nccc2ccccc12	?	2%	10%	-1%	19%
CC(C)OC(=O)c1c2c(n3ccccc13)C(=O)c1ccccc1C2=O	28µM*	-10%	-10%	-4%	5%
O=C(Nc1ccc(Cl)cc1)c1ccc2c(c1)N(Cc1ccccc1)CCS2	-22%	/	/	/	/
O=C(NCCO)c1ccc2nc(-c3ccco3)c(-c3ccco3)nc2c1	32µM*	?	2%	-1%	-3%
N=c1c(S(=O)(=O)c2ccc(Br)cc2)cc2c(=O)n3ccccc3nc2n1C1CCCC1	-1%	-6%	79µM*	1%	-1%
CCN(C(=O)C1CCC(CNS(=O)(=O)c2cccc3nsnc23)CC1)c1ccccc1 (stereo not drawn)	-26%	/	/	/	/
O=C(O)CCCNc1cc(N2CCN(C(=O)c3ccco3)CC2)c2noc3c2c1C(=O)c1ccccc1-3	28µM*	36%	15%	?	?
COC(=O)C1=C(C)NC(C)=C([N+](=O)[O-])C1c1ccccc1C(F)(F)F (stereo not drawn)	9%	-13%	50µM*	-8%	3%
SMILES	USP1-UAF1 inh	EPAC1 antag	EPAC2 antagonist	EPAC1 ag	EPAC2 agonist
O=C1C(=O)c2ccc(-c3ccccc3)cc2-c2ccccc21	5µM*	?	-26%	-2%	25%
CSC1=NCCN1C(=O)c1ccc2c(c1)OCO2	1%	9%	-4%	4%	-6%
COc1cccc2c1-c1c(O)cccc1C2=O	-19%	6%	17%	13%	12%
O=S(=O)(NCc1ccccc1)c1ccc(S(=O)(=O)N(Cc2cccs2)CC2CCCO2)cc1 (stereo not drawn)	-7%	2%	1%	13%	40µM*
O=C(c1ccccc1)c1ccc2nc(-c3ccco3)c(-c3ccco3)nc2c1	?	50µM*	-15%	-3%	-6%
Cc1cc(C(=O)c2ccccc2)cc(C)c1O	-17%	-1%	13%	-2%	-1%
COc1ccc(NC(=O)CN2C(=O)C(C)(C)c3ccccc32)cc1Cl	-14%	/	/	/	/
Cc1ccc2c(c1)c1c(c(=O)n(Cc3ccccc3)c(=O)n1CC(=O)NCc1ccccc1Cl)n2C	-19%	/	/	/	/
COc1ccccc1Nc1nn2c(=O)c3ccc(C(=O)NC4CCC(C)CC4)cc3nc2s1 (stereo not drawn)	-26%	/	/	/	/
O=C(CSc1ncc(CO)n1Cc1ccccc1)Nc1ccc(C(F)(F)F)cc1	-18%	/	/	/	/
Cc1[nH]c(=O)nc(NN=Cc2ccc(Cl)cc2)c1C(=O)Nc1ccc(Cl)cc1	-19%	2%	20%	-5%	32µM*
Cc1ccc(N2C(=O)c3cccc4c(N5CCN(C)CC5)ccc(c34)C2=O)c2cccnc12	28µM*	5%	8%	22%	-13%
COc1ccccc1NS(=O)(=O)c1cc([N+](=O)[O-])ccc1N/N=C/c1c(C)[nH]c2ccccc12	28µM*	-2%	0%	-1%	-6%
CCN1CCN(Cc2c(O)ccc3c2O/C(=C\C=C\c2ccccc2OC)C3=O)CC1	28µM*	46%	89%	56µM*	?
Cc1ccc(N=Cc2cc(Cc3ccccc3Cl)cc([N+](=O)[O-])c2O)c(O)c1	18µM*	?	?	23%	21%
CCOc1cc(/C=C(\C#N)C(=O)Nc2cccc(C(=O)O)c2)ccc1OCc1ccccc1Cl	?	-22%	-27%	8%	-2%
COc1ccc(C=NNc2ccc(S(=O)(=O)Nc3ccccc3C(=O)O)cc2[N+](=O)[O-])c(OC)c1	?	50µM*	-5%	3%	1%
O=C1NC(Cc2ccc(O)cc2)c2nc3ccccc3c(=O)n2-c2ncccc21 (stereo not drawn)	?	-18%	-4%	13%	16%
O=C1Nc2ccccc2/C1=N\N=C\c1ccc(O)c(O)c1	-3%	40µM*	-16%	2%	-9%
COc1cc2c(cc1OC)CN(C(=O)c1cc(Cl)nc(Cl)c1)CC2	-14%	4%	2%	-11%	9%
CCc1ccc2c(c1)NC(=O)C2(C)Cc1ccc(C(F)(F)F)o1 (stereo not drawn)	/	-21%	20µM*	-24%	-10%
CCOC(=O)N1CCN(C2=C(NS(=O)(=O)c3ccc(C)cc3)C(=O)c3ccccc3C2=O)CC1	22µM*	-29%	-18%	11%	24%
O=S(=O)(O)c1ccc(NN=Cc2ccccc2O)cc1	3%	-11%	22µM*	-6%	-9%
O=C(O)c1ccc(Nc2nc3ccccc3n3cnnc23)cc1	-27%	/	/	/	/

Assay outcomes: PubChem, National Center for Advancing Translational Sciences (NCATS)
